{"source": "PubChem BioAssay AID1825", "about": "(The Scripps Research Institute Molecular Screening Center, 2009)", "note": "Screen size: about 290,000 compounds; about 2,300 (0.79%) were called active. Shown is part of a subset that was picked to be rich in actives. Values without a mark were called inactive. No stated cut-off is given here; in the data, active means inhibition above about 22%; inactive means the rest."}
{"experiment": "IEC-6 cell viability reduction – luminescence, cytotoxicity control for KLF5 inhibitor project, primary screen (AID 1825);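 further: 0% = plate median of test compound wells and 100% = cytotoxic reference compound wells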", "conditions": "IEC-6 cytotoxicity, at 5 µM, active compounds read high"}
{"smiles": "CN1C(=O)[C@H]2[C@@H](C3CC3)N3C(=O)CN(Cc4ccccc4)C(=O)[C@@]3(C)[C@H]2C1=O", "inhibition": "-1.7%"}
{"smiles": "C[C@@H](NC(=O)[C@@H]1Cc2ccccc2CN1)C(=O)NC1CCCC1", "inhibition": "0.2%"}
{"smiles": "CC1CC(C)CN(C(=O)CCNC(=O)Cn2cnc3ccccc3c2=O)C1", "note": "(centres undefined)", "inhibition": "0.9%"}
{"smiles": "CCc1c(C)nc2c(-c3ccccc3)c(C)nn2c1Nc1ccc(NC(C)=O)cc1", "inhibition": "-10.5%"}
{"smiles": "COc1ccc(-c2cc(C(F)(F)F)nc(S(C)(=O)=O)n2)cc1OC", "inhibition": "26.4% (active)"}
{"smiles": "O=C1C(=O)N(CCCN2CCOCC2)C(c2ccc([N+](=O)[O-])cc2)/C1=C(\\O)c1ccc2c(c1)OCCO2", "note": "(centres undefined)", "inhibition": "-1.8%"}
{"smiles": "CCn1ccnc1CN(C)C(=O)c1cc(COc2ccc(Cl)cc2OC)on1", "inhibition": "1.4%"}
{"smiles": "Cc1ccc(S(=O)(=O)N2CCN(C)CC2)cc1", "inhibition": "-1.1%"}
{"smiles": "N#CC(C(=O)c1ccc(S(=O)(=O)N2CCCCCC2)cc1)c1nc2ccccc2[nH]1", "note": "(centres undefined)", "inhibition": "3%"}
{"smiles": "COc1cccc2sc(N(CCCN(C)C)C(=O)C(c3ccccc3)c3ccccc3)nc12", "inhibition": "3.5%"}
{"smiles": "Cc1cccc(CNS(=O)(=O)c2ccc(-c3cnc(C4CC4)o3)cc2)c1", "inhibition": "4.4%"}
{"smiles": "CCOC(=O)c1[nH]c2c(c1-c1ccccc1)C(=O)CC(c1ccc(Cl)cc1)C2", "note": "(centres undefined)", "inhibition": "2%"}
{"smiles": "O=C(c1n[nH]c2c1CCC2)N1CCCC(Nc2cccc(F)c2)C1", "note": "(centres undefined)", "inhibition": "-8.3%"}
{"smiles": "CC(C)c1ccc(/C=C2\\NC(=O)NC2=O)cc1", "inhibition": "-2.7%"}
{"smiles": "COc1ccccc1/C=N\\Nc1cc(C)nc(-n2nc(C)cc2C)n1", "inhibition": "-10.1%"}
{"smiles": "COc1ccc(CS(=O)/C(Cl)=C(/Cl)C(=O)Nc2ccc(OC)nc2)cc1", "note": "(centres undefined)", "inhibition": "102% (active)"}
{"smiles": "CC1CCCN(S(=O)(=O)c2ccc(-c3ccc(=O)[nH]n3)o2)C1", "note": "(centres undefined)", "inhibition": "2.6%"}
{"smiles": "CCCOC(=O)c1[nH]c2c(c1C)C(=O)CC(c1cccs1)C2", "note": "(centres undefined)", "inhibition": "81.1% (active)"}
{"smiles": "O=C(CN1C(=O)C2C3C=CC(C3)C2C1=O)Nc1nc(-c2ccccn2)cs1", "note": "(centres undefined)", "inhibition": "32.2% (active)"}
{"smiles": "COc1ccc(C(=O)Nc2ccc(N3CCC(C)CC3)cc2)cc1Br", "inhibition": "-5.3%"}
{"smiles": "Cc1ccc(S(=O)(=O)N(C)C2(C)CCS(=O)(=O)C2)cc1", "note": "(centres undefined)", "inhibition": "-8.7%"}
{"smiles": "Cc1cc(C)nc(S/C=C/C(=O)c2ccccc2)n1", "inhibition": "31.5% (active)"}
{"smiles": "Cc1cnc(NC(=O)c2ccccn2)s1", "inhibition": "8.9%"}
{"smiles": "Cc1nn(CCCC(=O)NCc2ccccc2Cl)c(=O)c2nccn12", "inhibition": "-5.6%"}
{"smiles": "COc1ccc(C(=O)Nc2ccc(NC(=O)C(C)C)nc2)cc1", "inhibition": "-0.5%"}
{"smiles": "COc1ccc(Nc2cc(=O)oc3ccccc23)cc1", "inhibition": "46.4% (active)"}
{"smiles": "O=S(=O)(NCCc1ccc(Cl)cc1)c1cccs1", "inhibition": "6.4%"}
{"smiles": "NS(=O)(=O)c1cccnc1Nc1cccc(Cl)c1", "inhibition": "-0.6%"}
{"smiles": "CCOC(=O)N1CCN(CCC(=O)Nc2ccccc2)CC1", "inhibition": "-5.3%"}
{"smiles": "CC(C)CC(=O)N1CCN(Cc2ccccc2Br)CC1", "inhibition": "1.6%"}
{"smiles": "Cc1cc(C(=O)CCl)c(C)n1CC1COc2ccccc2O1", "note": "(centres undefined)", "inhibition": "-0.4%"}
{"smiles": "COc1ccccc1Oc1ccc(N/C=C2/CCCC2=O)cc1", "inhibition": "-8.7%"}
{"smiles": "COc1cc(NS(=O)(=O)c2ccc3ccccc3c2)c2ncccc2c1", "inhibition": "93.3% (active)"}
{"smiles": "CC(C)[C@@H](C(=O)O)N(Cc1cccc(CN([C@H](C(=O)O)C(C)C)S(C)(=O)=O)c1)S(C)(=O)=O", "inhibition": "-3.4%"}
{"smiles": "COc1ccc(-c2cc(C(F)(F)F)nc(SCC(=O)Nc3ccc4c(c3)OCO4)n2)cc1OC", "inhibition": "3%"}
{"smiles": "CC(C)[C@@H]1COC(c2cccc(C3=N[C@H](C(C)C)CO3)c2)=N1", "inhibition": "2.1%"}
{"smiles": "CCSc1nnc(-c2cc3c(s2)-c2ccccc2CC3)o1", "inhibition": "5.3%"}
{"smiles": "Cc1nc(Nc2ccccc2F)c2nnn(Cc3ccccc3Cl)c2n1", "inhibition": "-5.6%"}
{"smiles": "CCOc1cc(C)c(S(=O)(=O)NCc2ccccn2)cc1C", "inhibition": "4.3%"}
{"smiles": "COc1ccc(/C=C(\\C#N)c2c[nH]c3ccccc23)cc1", "inhibition": "86.1% (active)"}
{"smiles": "CCOc1ccc(NC(=O)CC(Cc2ccc(Cl)cc2)C(=O)O)cc1", "note": "(centres undefined)", "inhibition": "5.3%"}
{"smiles": "Cc1cc(C)n2nc(CNS(=O)(=O)c3c(F)c(F)c(F)c(F)c3F)nc2n1", "inhibition": "31.5% (active)"}
{"smiles": "COCCNc1cc(-c2ccccc2)nc2cc(-c3cccc(F)c3)nn12", "inhibition": "2.5%"}
{"smiles": "COc1ccccc1N1CCN(C(=O)c2cc(=O)c3cc(C)ccc3o2)CC1", "inhibition": "17.9%"}
{"smiles": "O=C1c2ccccc2C(=O)N1c1cccc2ccccc12", "inhibition": "-0.4%"}
{"smiles": "CCN(C(=O)COC(=O)c1ccc(COc2ccc3c(C)cc(=O)oc3c2)cc1)C1CCS(=O)(=O)C1", "note": "(centres undefined)", "inhibition": "-1.8%"}
{"smiles": "CCCCCCn1c(CN2CCCCC2)nc2c1c(=O)n(C)c(=O)n2C", "inhibition": "-2.7%"}
{"smiles": "Cc1ccccc1-c1nc(C#N)c(NCc2ccco2)o1", "inhibition": "-5.6%"}
{"smiles": "Cc1ccc([N+](=O)[O-])cc1S(=O)(=O)N1CCCN(C)CC1", "inhibition": "3.1%"}
{"smiles": "O=C(O)c1cc([N+](=O)[O-])c(Nc2cccc3ccccc23)c([N+](=O)[O-])c1", "inhibition": "4.7%"}
{"smiles": "N#C/C=C/N1CCN(Cc2ccc3c(c2)OCO3)CC1", "inhibition": "-5.9%"}
{"smiles": "C=C(C)Cn1c(C)cc(C)c(S(=O)(=O)c2ccccc2C)c1=O", "inhibition": "-2.1%"}
{"smiles": "O=C(NCc1ccccc1)C(c1ccco1)N(C(=O)c1csnn1)c1ccccc1F", "note": "(centres undefined)", "inhibition": "0.2%"}
{"smiles": "O=c1cc(-c2ccccc2)[nH]c2cc(F)ccc12", "inhibition": "80.7% (active)"}
{"smiles": "CNC(=O)C1CCN(S(=O)(=O)c2c(C)noc2/C=C/c2cccc(C)c2)CC1", "inhibition": "-7.8%"}
{"smiles": "Cc1ccc(C)c(NC(=O)C2Cc3ccccc3CN2C(=O)OCc2ccccc2)c1", "note": "(centres undefined)", "inhibition": "-6.3%"}
{"smiles": "Cc1ccc(NC(=O)CN(C)C(=O)c2ccc(Br)o2)cc1", "inhibition": "-4.8%"}
{"smiles": "Cc1cccc(Nc2nc(-c3ccccc3)cs2)n1", "inhibition": "5.9%"}
{"smiles": "Cc1c(/C=N\\NC(=O)c2cc3ccccc3o2)c2ccccc2n1C", "inhibition": "43.7% (active)"}
{"smiles": "CC(C)OC(=O)CN1C(=O)C(=O)c2ccccc21", "inhibition": "24.8% (active)"}
{"smiles": "O=C(COc1ccc(Cl)cc1)Nc1ccc2oc(=O)ccc2c1", "inhibition": "-4.8%"}
{"smiles": "COCCNC(=O)C(c1ccc(C)cc1)N(C(=O)CCC(=O)Nc1ccccn1)c1cccc(C)c1", "note": "(centres undefined)", "inhibition": "7%"}
{"smiles": "CC(C)(C)Nc1nc(-c2ccccn2)nc2ccccc12", "inhibition": "91.3% (active)"}
{"smiles": "Clc1ccc(N/N=C/c2cccs2)nn1", "inhibition": "-1.4%"}
